What is called AC50 is the midpoint of the concentration-response curve, whichever way the signal moves.

The source made the active and inactive calls. Rule for the calls: active = hit-call score of the fitted dose curve at least 0.9, where 1 is the maximum; inactive = score below 0.9.

This experiment can be described thus: APR_HepG2_NuclearSize_1hr: Apredica 1-hour HepG2 Assay for Nuclear Size (AID 2282670). The settings on record: high-content imaging, actives raise or lower the signal. Here is the method:
APR_HepG2_1hr is a cell-based, multiplexed-readout assay that uses HepG2, a human liver cell line, with measurements taken at 1 hour after chemical dosing in a 384-well plate.APR_HepG2_NuclearSize_1hr is one of 10 assay component(s) measured or calculated from the APR_HepG2_1hr assay. It is designed to make measurements of cell phenotype, a form of morphology reporter, as detected with fluorescence intensity signals by HCS Fluorescent Imaging technology.Data from the assay component APR_HepG2_NuclearSize_1hr was analyzed into 1 assay endpoint. This assay endpoint, APR_HepG2_NuclearSize_1hr, was analyzed with bidirectional fitting relative to DMSO as the negative control and baseline of activity. Using a type of morphology reporter, measures of all nuclear dna for gain or loss-of-signal activity can be used to understand the signaling at the nuclear-level. Furthermore, this assay endpoint can be referred to as a primary readout, because this assay has produced multiple assay endpoints where this one serves a signaling function. To generalize the intended target to other relatable targets, this assay endpoint is annotated to the cell morphology intended target family, where the subfamily is organelle conformation.
Cells were treated with dimethyl sulfoxide (DMSO) as a solvent control at a final concentration of 0.5% v/v or with compounds in DMSO with a resulting final DMSO concentration of 0.5% v/v. Compound treatment was done at concentrations of 0.39, 0.78, 1.56, 3.12, 6.24, 12.5, 25, 50, 100, and 200 uM in duplicate on each plate. Cells were treated with compounds for 1, 24, or 72 hr. Carbonyl […] m-chloro-phenylhydrazone (CCCP) and taxol were used as positive controls for mitochondrial function and cytoskeletal stability, respectively; DMSO served as the negative control for this experiment. Cells were fixed by the direct addition of 50 uL formaldehyde in Hank's Balanced Salt Solution (HBSS) to a final concentration of 3.7%. After incubation in the fixation medium for 30 min at room temperature (293-298 K), cells were rinsed twice with HBSS and treated with cell permeabilization buffer (16 uL of 0.5% Triton X-100) for 10 min at room temperature (293-298 K) before labeling. For mitochondrial membrane potential and mitochondrial measurements, pre-fixed cells were incubated with 50 uL of MitoTracker Red CMXRos (Invitrogen) at a concentration of 250 nM for 30 min before fixation. In the remaining cases, post-fixed cells were labeled by incubation with a multiplexed mixture of primary antibodies in HBSS for 60 min at room temperature (293-298 K) to detect immunoreactivity of c-Jun (1:500), phospho-histone H3 (1:100), phospho-histone H2A.x (1:200), p53 (1:400), alpha-tubulin (1:200) and Hoechst 33342 (2 ug/mL). Cells were labeled for multiplexed imaging on two separate plates: a) Hoechst 33342, MitoTracker Red, phospho-histone H3, and alpha-tubulin, and b) Hoechst 33342, phospho-histone H2A.x, and c-Jun. A final rinse with HBSS (50 uL) was performed before analysis. The primary and secondary antibodies for the proteins were phospho-histone H3 (rabbit anti-phospho-histone H3 and FITC-donkey anti-rabbit IgG), phospho-histone H2A.x (mouse anti-phospho-histone H2A.x and FITC-donkey anti-mouse IgG), c-Jun (rabbit anti-phospho-c-Jun and Cy3-donkey anti-rabbit IgG), p53 (sheep anti-p53 and Cy5-donkey anti-sheep IgG), alpha-tubulin (mouse anti-alpha-tubulin and Cy5-donkey anti-mouse IgG). These antibodies are available as the CellCiphr HepG2 assay kit (Millipore).Digital images of each well were captured using a Cellomics ArrayScan VTI (Thermo Scientific Cellomics) (0.8 NA objective, 0.63x optical coupler, and XF-93 filter set) at 20x magnification. The images were acquired using the autofocus feature of the ArrayScan instrument, which entails the following steps. First, the camera focuses on channel 1 (Hoechst 33342), where nuclei are identified. Second, a Z offset of 1 um is used for capturing mitochondria (MitoTracker Red). […]
For the molecule `COP(=O)(OC)O/C(C)=C/C(=O)N(C)C`, the molecule was classed as inactive. Regarding `CC(C)C1(C)N=C(c2ncccc2C(=O)O)NC1=O` (stereo not given), the outcome was inactive. Turning to `CC1(C)C(C(=O)OC(C#N)c2cccc(Oc3ccccc3)c2)C1(C)C` (stereo not given), the outcome was inactive. `CCOc1nc(F)cc2nc(S(=O)(=O)Nc3c(Cl)cccc3Cl)nn12`: the call was inactive. As for `CCOP(=O)(OCC)Oc1nc(Cl)c(Cl)cc1Cl`, the call was inactive. Same read-out and setting: under `CS(=O)(=O)c1cc(C(F)(F)F)ccc1C(=O)c1cnoc1C1CC1` stands “inactive”; under `Cc1ccc(N=CN(C)C=Nc2ccc(C)cc2C)c(C)c1`, “inactive”; under `Nc1c(Cl)c(Cl)nc(C(=O)O)c1Cl`, “inactive”. On to `O=C(O)c1c(Cl)ccc2cc(Cl)cnc12`, for which the call was inactive. Consider `CC1(C)CON(Cc2ccccc2Cl)C1=O`, for which the outcome was inactive. For `COC(=O)NC(=S)Nc1ccccc1NC(=S)NC(=O)OC`, the molecule was classed as inactive. Still for that read-out and setting: under `Cc1nc(N(C)C)nc(OC(=O)N(C)C)c1C` stands “inactive”; under `N#Cc1c[nH]cc1-c1cccc2c1OC(F)(F)O2`, “inactive”.

With `CCCCC(C#N)(Cn1cncn1)c1ccc(Cl)cc1` (stereo not given), the molecule was called inactive. On the same count and under the same terms, under `CCCCOCN(C(=O)CCl)c1c(CC)cccc1CC` stands “inactive”.

For the molecule `CC(C)N1C(=O)N(c2ccccc2)CSC1=NC(C)(C)C`, the result was inactive. Regarding `CC1(C)CCC(=Cc2ccc(Cl)cc2)C1(O)Cn1cncn1` (stereo not given), the call was inactive. For `Nc1cnn(-c2ccccc2)c(=O)c1Cl`, the result was inactive. With `CCSC(=O)N1CCCCCC1`, the molecule was classed as inactive. Regarding `CNC(=O)N(C)c1nnc(C(C)(C)C)s1`, the molecule was classed as inactive.

As for `C=CCOC(=O)C(C)(C)OC(=O)c1cc(-n2c(=O)cc(C(F)(F)F)n(C)c2=O)ccc1Cl`, the result was inactive.

For `Clc1nc(Cl)nc(Nc2ccccc2Cl)n1`, the outcome was inactive. Turning to `CCOC(=O)C(C)OC(=O)c1cc(Oc2ccc(C(F)(F)F)cc2Cl)ccc1[N+](=O)[O-]` (stereo not given), the result was inactive.

For the molecule `CNC(=O)Oc1cccc2ccccc12`, the result was inactive.

`COP(=S)(OC)Oc1ccc([N+](=O)[O-])c(C)c1`: the call was inactive.

With `O=c1n(Cl)c(=O)n(Cl)c(=O)n1Cl`, the result was inactive. For the molecule `CC(C)(C)C(=O)C(Oc1ccc(Cl)cc1)n1cncn1` (stereo not given), the result was inactive. Turning to `CCOP(=S)(OCC)Oc1nc(Cl)n(C(C)C)n1`, the molecule was classed as inactive. Still for that read-out and setting: the value for `CC(C)N1C(=O)c2ccccc2NS1(=O)=O` was “inactive”. Regarding `O=C1C2CC=CCC2C(=O)N1SC(Cl)(Cl)Cl` (stereo not given), the outcome was inactive.

With `N#CN=C1SCCN1Cc1ccc(Cl)nc1`, the outcome was inactive.

As to `COCC(=O)N(c1c(C)cccc1C)C(C)C(=O)OC` (stereo not given), the result was inactive.

On to `C=C(C)CN(CC)c1c([N+](=O)[O-])cc(C(F)(F)F)cc1[N+](=O)[O-]`, for which the molecule was called inactive. For `COc1cc(Cl)c(OC)cc1Cl`, the result was inactive.

In the case of `Cc1c(COC(=O)[C@@H]2[C@H](/C=C(\Cl)C(F)(F)F)C2(C)C)cccc1-c1ccccc1`, the result was inactive. As to `CCC(C)n1c(=O)[nH]c(C)c(Br)c1=O` (stereo not given), the molecule was called inactive.

On to `N#Cc1c(Cl)cccc1Cl`, for which the molecule was classed as inactive. With `CC(C)=CC1C(C(=O)OCc2coc(Cc3ccccc3)c2)C1(C)C` (stereo not given), the outcome was inactive. As for `OC(c1ccc(Cl)cc1)(c1ccc(Cl)cc1)C(Cl)(Cl)Cl`, the AC50 is 110 µM (active). For `CCNC(=O)NC(=O)C(C#N)=NOC`, the molecule was called inactive.
